Source: PubChem (National Center for Advancing Translational Sciences (NCATS))
Shown are actives, neighbours in structure and some others; about 2.4% of the full set was active somewhere.
D2 ag-1 = D2 dopamine receptor (human) agonism. HEK293 T-REx D2 cells, calcium flux agonist mode. activation, % at 2 µM. 340,000 tested, 0.53% active;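 active = activation over 3 SD above normal in the single-dose calcium agonist read, cut at about 30% in these data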; note: 0% is about no effect
Target sequence (P14416 whole entry, looked up): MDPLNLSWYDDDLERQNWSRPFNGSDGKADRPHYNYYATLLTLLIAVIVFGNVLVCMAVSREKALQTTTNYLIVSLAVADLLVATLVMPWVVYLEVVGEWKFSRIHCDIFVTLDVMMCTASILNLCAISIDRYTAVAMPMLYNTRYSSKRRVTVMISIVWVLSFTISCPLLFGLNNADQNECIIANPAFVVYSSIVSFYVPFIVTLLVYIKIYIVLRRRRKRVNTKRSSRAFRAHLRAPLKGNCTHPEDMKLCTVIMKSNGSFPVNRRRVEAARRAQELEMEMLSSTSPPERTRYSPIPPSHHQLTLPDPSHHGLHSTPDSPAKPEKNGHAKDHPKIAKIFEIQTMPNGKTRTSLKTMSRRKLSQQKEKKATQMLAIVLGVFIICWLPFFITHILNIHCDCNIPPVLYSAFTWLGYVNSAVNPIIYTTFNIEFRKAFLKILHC
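Tetracycline-induced HEK293 Trex cells with D2 receptor force-coupled to calcium signaling, plated overnight at 30 C and loaded with no-wash calcium dye. Calcium flux read kinetically for 180 s after compound addition; responses flag agonists.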
D2 ag-2 = human D2 receptor agonism in beta-arrestin assay; DiscoveRx PathHunter D2 beta-arrestin, luminescence, 90 min; 100% = 57 uM dopamine signal; activation, % (no concentration beside the values); 360,000 tested, 0.084% active; in the data active = activation above about 40%; inconclusive = between about 15% and that limit
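Agonist mode: compounds alone added to overnight-plated D2 PathHunter cells for 90 min at 37 C, with 57 uM final dopamine (EC100) defining full response. Beta-arrestin recruitment detected by chemiluminescent reagent, read after 1 h at ambient temperature.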
D2 PAM-1 = human D2 receptor positive allosteric modulation | P14416 | DiscoveRx D2 beta-arrestin cells, luminescence, 90 min; 100% = 57 uM dopamine signal | potentiation, % (concentration not given with the values) | 360,000 tested, 0.23% active; in the data active = potentiation above about 50%; inconclusive = mostly about 30% to 49%
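PathHunter beta-arrestin assay in DiscoveRx D2 cells. Compounds were added with an EC20 of dopamine (50 nM final) for 90 min at 37 deg C. Luminescence was read 1 h after detection reagent, with 57 uM dopamine as the EC100 control.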
D2 PAM-2 = D2 dopamine receptor (human) potentiation. P14416. HEK293 T-REx D2, calcium flux, EC20 dopamine potentiation. potentiation, % at 10 µM. 340,000 tested, 0.34% active. AID 485347;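 active = potentiation over 3 SD above the plate norm, cut at about 30% in these data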; note: 0% is about no effect
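Potentiation of an EC20 dopamine calcium response is measured in a force-coupled, tetracycline-inducible Hek293 Trex D2 line. Compound-only kinetic reads over 180 s flag agonists before dopamine addition.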
D2 antagonist = antagonizes the human D2 dopamine receptor | AID 485344 | HEK293 TREx D2 cells, calcium flux, dopamine EC80 | P14416 | 340,000 tested, 2% active | inhibition, % at 10 µM; in the data active = inhibition above about 30%; inactive = below that, where a call was filed; note: 0% is about no effect
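Calcium mobilization kinetics were recorded at 1 s intervals in tetracycline-induced HEK293 T-REx D2 cells, first for 180 s after compound addition and then 180 s after EC80 dopamine.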
* marks the source's active call; other numbers are inactive results; ? = inconclusive; . = no result given.

SMILES | D2 ag-1 | D2 ag-2 | D2 PAM-1 | D2 PAM-2 | D2 antagonist
CCc1ccc(CNC(=O)Cc2ccc(NC(=O)N3CCSc4ncccc43)cc2)cc1 | -0.6 | . | . | 6.4 | .
COc1ccc(-c2noc(-c3ccccc3C(=O)NCc3ccco3)n2)cc1 | 0.3 | -7.6 | -20.1 | -4.1 | 3.8
Cn1c2ccccc2c2c(C(=O)NCCCN3CCCC3=O)cn(C3CCCCC3)c(=O)c21 | 0.6 | -4.4 | -37.6 | 32.5* | 9.8
COc1ccc2[nH]c(C(=O)NCc3ccccc3)c(C)c2c1 | -0.3 | -1.8 | -2.8 | -0.8 | 5.7
N#Cc1ccccc1OCc1nnc(-c2ccccc2Br)o1 | 0.2 | 2.2 | -1.2 | -4.5 | 11.7
C=CCSc1ncc(CO)n1Cc1ccccc1 | 0.5 | -4.5 | -9.5 | 1.6 | 36.5*
CCc1ccc(C2=NNC(=Nc3c(C)n(C)n(-c4ccccc4)c3=O)SC2)cc1 | 0.2 | -3.8 | -6.4 | -4.9 | -2.0
COc1ccc(C(=O)NCC2OCCc3ccccc32)cc1 (configuration not stated) | 0.9 | -0.8 | -12.6 | 5.5 | -28.9
O=c1c2cc(N3CCOCC3)ccc2[nH]c(=S)n1CCCN1CCCCCC1 | 0.0 | 1.7 | -50.0 | -29.1 | 38.7*
COc1ccc(SCCC(=O)NCc2ccncc2)cc1 | -0.4 | 0.8 | 1.2 | -14.4 | 32.1*
CC(=O)N1CCc2[nH]c3ccc(C)cc3c2C1 | 0.9 | -1.7 | -6.7 | 4.1 | 7.1
COc1ccc(CSc2nc3ccncc3n2Cc2nc(-c3ccc(OC)c(OC)c3)oc2C)cc1 | 0.2 | . | . | 6.0 | .
C[C@@H]1CN([C@H](C)CO)C(=O)CCCn2nncc2CO[C@H]1CN(C)Cc1ccc2c(c1)OCO2 | . | -11.2 | -2.0 | . | .
COc1ccc(F)cc1C(=O)C1CCCN(Cc2c[nH]c3ccccc23)C1 (configuration not stated) | 0.4 | -3.4 | -2.1 | -20.0 | 67.1*
Cc1ccc(CSc2nnc(CS(=O)Cc3ccc(Cl)cc3Cl)n2C)cc1 (configuration not stated) | -0.1 | -0.4 | 6.8 | 4.6 | -9.0
O=C(O)CCc1ccc(-c2ccc(Cl)cc2)n1CC(=O)O | -0.1 | -3.3 | -3.5 | 8.9 | 8.6
O=C(Nc1ccccc1C(=O)Nc1ccc(Br)cn1)c1cccc([N+](=O)[O-])c1 | -1.0 | -2.0 | -0.3 | -7.5 | -6.2
CC1CN(S(=O)(=O)c2ccc(F)cc2)C(C)N1C(=O)N1CCOCC1 (configuration not stated) | -0.3 | -1.3 | 1.5 | -11.5 | 32.1*
CCOC(=O)c1nccnc1C(=O)Nc1cccc(C(F)(F)F)c1 | -0.6 | -0.4 | -10.2 | -16.1 | 31.9*
OC1(c2ccc(Cl)cc2)CCN(Cc2cn[nH]c2-c2ccccc2)CC1 | 0.4 | 2.9 | -13.9 | -22.3 | 84.0*
CC1CCC(NC(=O)COC(=O)CSc2ccc(C(N)=O)cc2[N+](=O)[O-])CC1 (configuration not stated) | 0.1 | 7.0 | -9.8 | -2.5 | 8.7
CCCN(CC(=O)Nc1ccccc1C)C(=O)c1ccc(S(=O)(=O)N2CCCC2)cc1 | 0.7 | 0.8 | -0.7 | -4.6 | 30.4*
Fc1ccccc1CNc1ncnc2sccc12 | 0.7 | -0.9 | 1.3 | 2.2 | -0.8
COc1ccc(-c2[nH]ncc2CN2CCC(O)(c3ccc(Cl)cc3)CC2)cc1 | -0.8 | 2.1 | -12.3 | -22.0 | 17.9
CCN(CC)CCNC(=O)C(=O)NCC1OCCN1S(=O)(=O)c1ccc([N+](=O)[O-])cc1 (configuration not stated) | 2.4 | 8.6 | 50.2* | -12.0 | -1.9
SMILES | D2 ag-1 | D2 ag-2 | D2 PAM-1 | D2 PAM-2 | D2 antagonist
O=c1c2cc(N3CCOCC3)ccc2[nH]c(=S)n1CCCN1CCN(c2ccccc2F)CC1 | 70.5* | . | . | -28.2 | 83.6*
Cc1ccc(CNC(=O)c2ccc(Cn3cc(-c4ccc(C)cc4)nc3-c3ccncc3)cc2)cc1 | 0.1 | -2.4 | -52.7 | -5.0 | 0.6
CCOc1ccccc1N1CCN(CC(=O)NC(C)c2ccccc2)CC1 (configuration not stated) | 0.3 | 2.7 | -23.2 | -20.2 | 100.3*
COc1ccc(S(=O)(=O)N2CCCCCC2)cc1C(=O)N1CCN(c2ccc(F)cc2)CC1 | . | 9.0 | -3.4 | . | .
Cc1ccc(Cl)c(OCCCCN(C)Cc2ccccc2)c1 | -0.9 | -4.2 | -26.7 | -22.2 | 45.5*
CCC(C)NC(=O)CSc1nc2cc3c(cc2c(=O)n1CCCC(=O)NCc1ccc2c(c1)OCO2)OCO3 (configuration not stated) | 0.3 | . | . | 1.4 | .
COc1ccc(F)c(CN2CCN(CCc3ccccc3)C(CCO)C2)c1 (configuration not stated) | 0.9 | 2.0 | -12.2 | -4.7 | -9.7
O=[N+]([O-])c1ccc(NC2CCCCC2)nc1 | . | -4.2 | -8.7 | . | .
COc1ccccc1N1CCN(CCCn2c(=S)[nH]c3ccccc3c2=O)CC1 | 9.0 | 2.4 | -36.0 | -29.7 | 82.4*
CCOc1ccc(NC(=O)CN(C)C(=O)CN2C(=O)c3ccc([N+](=O)[O-])cc3C2=O)cc1OCC | -0.9 | 6.1 | 56.6* | 5.5 | -20.0
COc1ccc(-n2nc(C(=O)NCC(=O)NCCc3ccc(OC)c(OC)c3)c3ccccc3c2=O)cc1Cl | 1.3 | ? | 23.3 | 55.1* | -21.0
CC(NCC(=O)Nc1cc(S(=O)(=O)N2CCOCC2)ccc1N1CCOCC1)c1ccco1 (configuration not stated) | 1.5 | 5.3 | -2.1 | 8.3 | 63.6*
Cc1oc2c(c1C(=O)c1ccccc1)C(=O)C(=O)c1ccccc1-2 | 2.7 | ? | 11.6 | 0.3 | -27.4
CCOC(=O)c1ccc(NC(=O)C2(S(=O)(=O)c3ccc(Cl)cc3)CC2)cc1 | 0.2 | . | . | -9.3 | .
COc1ccc(/C=C2\SC(N)=NC2=O)cc1Br | -0.5 | 1.5 | -0.4 | -1.8 | -8.4
CCC(=O)Nc1cccc(NC(=O)c2ccc(C)cc2Cl)c1 | -2.0 | -0.2 | -8.8 | -7.9 | 34.6*
COc1cc(SC)ccc1C(=O)Nc1nc2ccccc2[nH]1 | 0.9 | -11.0 | -13.3 | -6.6 | 33.9*
Cc1cccc(-n2nc([N+](=O)[O-])c(=NCc3cccnc3)n2O)c1 | 0.4 | ? | 68.4* | -4.1 | -6.0
O=C(CCn1c(=O)c2cccn2c2cccnc21)NCc1ccccc1F | 2.3 | . | . | -4.5 | .
CC1CCN(CCc2nc3cc(NC(=O)Nc4ccccc4)ccc3n2C)CC1 | 1.3 | 2.3 | -12.4 | -13.6 | -38.0
CCC1CCCCN1C(=O)CSc1nnc(N)s1 (configuration not stated) | . | 1.0 | -0.7 | . | .
CCN(CC)c1ccc2cc(S(=O)(=O)c3ccc(Cl)cc3)c(=O)oc2c1 | 68.0* | -3.0 | -1.2 | 4.8 | -75.8
COc1ccccc1CN1CCN(Cc2ccc3ccccc3c2)CC1 | 1.1 | -8.1 | -9.9 | -28.5 | 67.7*
COc1ccccc1Nc1nc(-c2sc(N)nc2C)cs1 | -0.5 | 0.9 | -17.1 | 7.9 | 37.7*
CCCc1cc(C(=O)Cc2ccccn2)c(O)cc1O | -1.1 | -6.7 | 0.1 | 8.8 | 36.6*
CC(C)c1ccc(NC(=O)Cc2cn(C)c3ccccc23)cc1 | -0.1 | -4.0 | -9.2 | -7.8 | 48.8*
CN1CCN(c2ccc(Cl)cc2NC(=O)CC2OC(=O)c3ccccc32)CC1 (configuration not stated) | 0.7 | -7.2 | -28.2 | -13.7 | 38.5*
